GPT2 inh: GPT2 alanine aminotransferase inhibition. Q8TD30. Recombinant GPT2, coupled pyruvate oxidase/HRP Amplex Red fluorescence. Potency, µM (series often up to 57.7 µM), hits mostly inhibitors. 0.25% of 100,000 active; further: nearly all actives have a fitted effect of over 60% in size
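Fluorescence of coupled pyruvate oxidase/HRP/Amplex Red system (50uM Amplex, 30 min, dark) reports pyruvate formed by GPT2. Enzyme reaction: 10ng/uL GPT2, 2mM L-alanine, 250uM a-KG, 30 min room temperature, pH 7.5; 50uM AOA control.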
NIH3T3 tox: kills NIH 3T3 cells. NIH 3T3 viability, CellTiter-Glo ATP luminescence, 48-72 h. Potency, µM (doses to about 96.7 µM), usual class: inhibitors. 4.3% of 94,000 active. AID 1345082; further: nearly all actives have a fitted effect of over 55% in size
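Viability of NIH 3T3 cells after 48 or 72 hr compound treatment at 37 °C was assessed by CellTiter-Glo, with luminescence imaged following a 10 min room-temperature step.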
HEK cytotox: kills HEK 293 cells. 6.6% of 94,000 active. Potency, µM (series often up to 115 µM), most hits filed as inhibitors. HEK 293 viability, ATP luminescence (CellTiter-Glo), 48-72 h. AID 1345083; further: nearly all actives have a fitted effect of over 60% in size
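qHTS cytotoxicity; HEK 293, 250 cells/well; compound pinned; 48 or 72 hr, 37 degree Celsius, 5% CO2, 95% humidity; CellTiter-Glo, 10 min RT; luminescence (ATP).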
NPR1 antag: blocks ANP-stimulated signaling of human Npr1 receptor. P16066. HEK293 hNpr1 GloSensor cGMP, ANP-stimulated luminescence. Potency, µM (top dose mostly 46.3 µM), usual class: inhibitors. 1.6% of 76,000 active. AID 1347048; calls by dose curve; further: nearly all actives have a fitted effect of over 60% in size
Target sequence (P16066 whole entry, looked up): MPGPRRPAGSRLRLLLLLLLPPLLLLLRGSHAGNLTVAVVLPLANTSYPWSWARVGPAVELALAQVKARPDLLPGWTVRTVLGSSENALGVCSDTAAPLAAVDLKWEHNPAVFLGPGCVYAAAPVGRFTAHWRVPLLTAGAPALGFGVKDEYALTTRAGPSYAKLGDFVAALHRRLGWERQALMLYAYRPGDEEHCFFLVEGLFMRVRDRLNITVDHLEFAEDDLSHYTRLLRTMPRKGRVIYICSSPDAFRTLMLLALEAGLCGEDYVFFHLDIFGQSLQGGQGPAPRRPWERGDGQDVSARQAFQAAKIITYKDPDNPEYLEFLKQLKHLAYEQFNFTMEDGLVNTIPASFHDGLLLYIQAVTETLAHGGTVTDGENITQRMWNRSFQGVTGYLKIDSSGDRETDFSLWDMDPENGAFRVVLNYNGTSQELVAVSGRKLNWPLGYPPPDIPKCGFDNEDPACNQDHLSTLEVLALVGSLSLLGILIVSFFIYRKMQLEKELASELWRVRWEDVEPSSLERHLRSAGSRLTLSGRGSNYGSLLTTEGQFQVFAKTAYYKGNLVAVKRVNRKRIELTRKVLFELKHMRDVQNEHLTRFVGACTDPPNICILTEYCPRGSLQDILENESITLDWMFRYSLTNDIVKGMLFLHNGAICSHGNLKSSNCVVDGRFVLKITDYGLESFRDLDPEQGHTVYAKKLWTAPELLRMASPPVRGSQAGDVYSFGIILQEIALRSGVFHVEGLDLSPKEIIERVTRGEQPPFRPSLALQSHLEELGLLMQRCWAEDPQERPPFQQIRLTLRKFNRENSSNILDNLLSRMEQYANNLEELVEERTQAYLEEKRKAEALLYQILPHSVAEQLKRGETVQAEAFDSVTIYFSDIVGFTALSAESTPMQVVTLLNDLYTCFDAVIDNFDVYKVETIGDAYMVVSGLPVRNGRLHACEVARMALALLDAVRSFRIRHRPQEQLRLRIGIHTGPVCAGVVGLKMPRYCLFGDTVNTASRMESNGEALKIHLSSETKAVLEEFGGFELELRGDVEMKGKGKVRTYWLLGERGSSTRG
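Compound pre-incubated 30 min at room temperature on GloSensor-loaded HEK293 cells stably carrying hNpr1 and the pGS-40F cGMP biosensor. Stimulation uses hNppA at 0.1 nM final; luminescence is taken at baseline and 20 min post-agonist.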
Luciferase inh: inhibitors of firefly (Photinus pyralis) luciferase; purified P. pyralis luciferase, luminescence, biochemical; Potency, µM (top dose mostly 115 µM), usual class: inhibitors; P08659; 2.5% of 76,000 active; further: nearly all actives have a fitted effect of over 65% in size
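Inhibitors were tested against purified firefly luciferase in a biochemical, low-substrate format (both substrates at 10uM) and luminescence measured with a CCD imager.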
Large screens that a line does not name were inactive; ! = not active in a repeat. This is a sample that favours compounds with a hit; in the whole collection about 10% have one here. Unless noted, the call rests on the fitted dose curve; in most records, active means well fitted curve in the direction sought with a large enough effect; inconclusive means small, poorly fitted or top-dose-only effect, or another doubt; inactive means no such curve, though single readings can be large; an effect the other way counts as inactive or inconclusive.

CN1c2cc(C(=O)Nc3ccc(Oc4ccccc4)cc3)ccc2C(=O)N2CCCCCC21 (centres undefined)	NIH3T3 tox inconclusive, HEK cytotox 10µM, NPR1 antag inconclusive, Luciferase inh inconclusive
COc1cc(=O)n2c(c1C(=O)Nc1ccc(N(C)C)cc1)CCCC2	HEK cytotox inconclusive, Luciferase inh 35.5µM
COc1ccc(CN2CCC3(C2)C(=O)N(Cc2ccccc2)c2ccccc23)cc1 (centres undefined)	NIH3T3 tox 35.5µM, HEK cytotox 39.8µM, NPR1 antag inconclusive
O=C1N(CCc2ccccc2)CCOC12CCN(Cc1ccc(F)c(Cl)c1)CC2	NIH3T3 tox 44.7µM, HEK cytotox 79.4µM, NPR1 antag inconclusive
Cn1c([C@H]2CCN(Cc3ccc(Cl)cc3)C2)nc2ccccc21	NIH3T3 tox 100µM, HEK cytotox inconclusive, NPR1 antag inconclusive
COCc1nc(C2CCCN(C(=O)NC3CCCC3)C2)no1 (centres undefined)	none
O=C(NC1CC1)c1nc(-c2cccnc2)c2ccccn12	NIH3T3 tox 45µM (no result: NPR1 antag, Luciferase inh)
O=C(c1cccc(OC(F)(F)F)c1)N1CCN(c2cc(-c3cccs3)[nH]n2)CC1	GPT2 inh inconclusive, NIH3T3 tox inconclusive, HEK cytotox inconclusive
O=C1CCCN1CC(=O)N1CCC(C2CCN(Cc3cccc(F)c3F)CC2)C1 (centres undefined)	none
COc1ccc(-c2cc(N3CCCN(C(=O)c4cc(OC)cc(OC)c4)CC3)n[nH]2)cc1	HEK cytotox inconclusive
Cc1noc(C)c1-c1cc2cc(CO)oc2c(NC2CCN(C)CC2)n1	NIH3T3 tox 44.7µM, HEK cytotox inconclusive
COc1ccccc1-c1ccc(C(=O)N2CCC(C(=O)NCCCc3ccccc3)CC2)cc1	NIH3T3 tox inconclusive, HEK cytotox 79µM (no result: NPR1 antag, Luciferase inh)
CN(C)S(=O)(=O)N1CCC(Oc2ccc(C(=O)NCCc3ccncc3)cc2)CC1	NIH3T3 tox inconclusive, HEK cytotox inconclusive
CC(C)Oc1cccc(-c2ccc(C(=O)N(C)C)cc2)c1	NIH3T3 tox inconclusive, HEK cytotox 35.5µM, Luciferase inh inconclusive
Cc1noc(-c2cn(C3CCN(C(=O)c4ccc(F)cc4Cl)C3)nn2)n1 (centres undefined)	none
COc1ccc(S(=O)(=O)N2CCc3c(C(=O)NCCN(C)C)cccc32)cc1	NIH3T3 tox inconclusive, HEK cytotox inconclusive, Luciferase inh inconclusive
O=C(Cc1ccccc1)N1CCC2(CC1)CC(c1cccc(C(F)(F)F)c1)=NO2	NIH3T3 tox inconclusive, HEK cytotox 44.7µM (no result: GPT2 inh, NPR1 antag, Luciferase inh)
CNc1cc(C2CC(NC(=O)NCCc3ccccc3F)C2)nc(N)n1 (centres undefined)	none
CCOc1ccccc1NC(=O)C1CCc2ncc(-c3ccsc3)n2C1 (centres undefined)	HEK cytotox inconclusive
COc1ccc2[nH]c(CNc3cc(C4CC(N)C4)nc(C)n3)cc2c1 (centres undefined)	HEK cytotox inconclusive
FC(F)(F)c1ccc2nc([C@H]3CCN(Cc4ccc(Cl)cc4)C3)[nH]c2c1	NIH3T3 tox inconclusive, HEK cytotox 22.4µM, NPR1 antag inconclusive, Luciferase inh inconclusive
Cc1ccc(-c2cc3c(=O)n(CCNC(=O)Cc4c[nH]c5ccccc45)ccn3n2)c(C)c1	HEK cytotox 39.8µM, NPR1 antag inconclusive, Luciferase inh inconclusive
CC1CCC2(C(=O)OC3OC(CO)C(O)C(O)C3O)CCC3(C(=O)O)C(=CCC4C5(C)CCC(OC6OC(C)C(O)C(O)C6O)C(C)(C)C5CCC43C)C2C1C (centres undefined)	none (no result: NIH3T3 tox, HEK cytotox, NPR1 antag, Luciferase inh)
CCc1noc(-c2cccn3c(CNC(=O)c4ccc5ccccc5n4)nnc23)n1	NIH3T3 tox inconclusive, HEK cytotox 35µM
Cc1c(CN2CCCC(COc3ccccc3C(=O)N3CCC(C)CC3)C2)cnn1C (centres undefined)	none
O=C(c1cccc(Cl)c1)N1CCN(c2cc(-c3ccc(Cl)cc3)[nH]n2)CC1	NIH3T3 tox 35.5µM, HEK cytotox 44.7µM, NPR1 antag inconclusive
O=C1NCN(Cc2ccc(Cl)cc2)C12CCN(Cc1ccc(C(F)(F)F)cc1)CC2	NIH3T3 tox inconclusive, HEK cytotox 39.8µM
Cc1ccccc1-c1[nH]nc2ncc(-c3ccnn3C)nc12	NIH3T3 tox inconclusive
O=C(NCc1cccnc1)C1CCc2nnc(-c3ccc(Cl)nc3)n21 (centres undefined)	none (no result: NPR1 antag, Luciferase inh)
Cc1cccc(-c2ccccc2C=O)c1	none (no result: NPR1 antag, Luciferase inh)
O=C(c1ccc(Cl)cc1)N1CCC2(CC1)Cc1ccccc1NC2=O	NIH3T3 tox 28.2µM!, HEK cytotox inconclusive
